PubChem BioAssay
Several values for one entry are separate records, joined by “and”; a condition that tells them apart may be missing. Equal values may be shown once. Inconclusive results are not listed. Activity calls are given as the source filed them.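 Rule for the calls, unless noted: active = normalized viability below 100% at a tested concentration; inactive = the rest.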

Tests used:
[1] = stimulators of nuclear beta-catenin in C2C12, primary screen, imaging, WNT3A-conditioned medium, mouse C2C12, NPC library (AID 1117326; in the data active = nuclear beta-catenin stimulation mostly above about 4.2%, no sharp cut-off; inactive = mostly below about 10%); details: stronger effect = higher value
[2] = stimulators of insulin release from INS-1E, primary screen, cell-based, 5 mM glucose, NPC library (AID 1117329;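 active = compound raises insulin release from rat beta cells at 5 mM glucose, no numeric limit stated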); details: rat INS-1E insulin secretion, at 10 µM, stronger effect = higher value
[3] = growth inhibition of GSK3B-pretreated HCT116 cells – cell-based, CellTiter-Glo, 0.2 to 20 µM (AID 1117336;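 active = compounds lowering colon cancer cell viability after pretreatment blocking the GSK3B kinase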); details: HCT116 viability after GSK3B inhibitor, at 20 µM, stronger effect = higher value
[4] = inhibition of endothelial tube formation, primary screen, imaging, VEGF stimulated, CD31 staining, tube area, NPC library (AID 1117340;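 active = compound that reduces growth-factor-driven endothelial tube area in a mixed cell culture, no cutoff stated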); details: VEGF-stimulated ADSC/ECFC co-culture, at 10 µM, stronger effect = higher value
[5] = glucagon-like peptide 1 release enhancers, primary assay, NCI-H716 cell line, NPC library (AID 1117341;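 active = compound raises GLP1 secretion from the human gut endocrine cells, with no numeric limit stated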); details: NCI-H716 cells, at 10 µM, stronger effect = higher value
[6] = HCT116 colon cancer cell growth inhibition, primary screen, CellTiter-Glo luminescence, NPC library (AID 1117342;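 active = compounds that lower survival of HCT116 colon cancer cells in the luminescence readout, no numeric limit stated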); details: at 20 µM (top of the series)
[7] = CellTiter-Glo luminescent readout of SW480 viability loss, NPC library primary (AID 1117343;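 active = compounds that lower viability of the colon cancer cells in the luminescence readout, with no numeric limit stated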); details: CellTiter-Glo luminescence; at 20 µM (top of the series) unless noted
[8] = decreased DLD-1 cellular survival, CellTiter-Glo luminescent readout, NPC compound collection, primary HTS (AID 1117346;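 active = compounds that lower survival of DLD-1 colon cancer cells in the luminescence readout, no cutoff given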); details: DLD-1 viability, CellTiter-Glo luminescence; at 20 µM (top of the series)
[9] = growth inhibition of DIPG glioma cells, dose response, cell-based, SU-DIPG-XVII, MIPE5.0, CellTiter-Glo, qHTS (AID 1347060; cut-off not given, nearly all actives have AC50 up to about 26 µM;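 for AC50: cells exposed to compound for 48 hours before viability readout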); details: SU-DIPG-XVII viability, CellTiter-Glo ATP luminescence
[10] = growth inhibition of DIPG glioma cells, dose response, cell-based, SU-DIPG-XIII, MIPE4.0, CellTiter-Glo, qHTS (AID 1347061; cut-off not given, nearly all actives have AC50 up to about 37 µM;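 note: cells exposed to compound for 48 hours before readout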); details: SU-DIPG-XIII viability, CellTiter-Glo ATP luminescence
[11] = SU-DIPG-VI glioma cell viability, MIPE4.0 library, CellTiter-Glo luminescence, qHTS (AID 1347066; cut-off not given, nearly all actives have AC50 up to about 30 µM;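 note: cells exposed to compound for 48 hours before readout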); details: CellTiter-Glo ATP luminescence
[12] = SU-DIPG-XXV glioma cell viability, MIPE5.0 library, qHTS (AID 1347068; cut-off not given, nearly all actives have IC50 up to about 30 µM;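 for IC50: cells exposed to compound for 48 hours before viability readout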)
[13] = ovarian cancer cell viability with rucaparib, profiling panel, oncology-focused library, rucaparib conditional (AID 1508598); details: patient-derived ovarian cancer cells, CellTiter-Glo viability, 144 h, stronger effect = lower value
[14] = test system: Aerobactin synthetase IucA (Klebsiella pneumoniae); test: IucA aerobactin synthetase inhibitors, biochemical, Tocris library, absorbance (AID 1345561; call rule not given here;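 note: 100% = enzyme without compound and 0% = no enzyme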); details: purified IucA enzyme assay, absorbance (OD) read-out; stronger effect = lower value;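 tested at 8 µM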
[15] = sensitizers of A549 cells to miR-34 induction, primary screen, imaging, A549 dox-inducible miR-34, nuclei and caspase counts (AID 1347080;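 active = compounds whose cell count with miR-34 switched on is under 0.7 times the count with it off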); details: A549 miR-34 inducible, Hoechst nuclei count, 48 h
[16] = viability rescue of complex I mutant cybrids, primary screen, cell-based, galactose medium, ATP luminescence (AID 1645843;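 active = z-score of at least 1.8 in each of two replicates, scored against plate mean and spread of sample wells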;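 note: positive z means more ATP and so rescue of galactose-driven cybrid death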); details: complex I mutant cybrid cells, 72 h, stronger effect = higher value
[17] = liver-stage malaria parasite growth inhibition, primary screen, cell-based, HepG2, luciferase luminescence, HepG2 viability (AID 624349; in the data active = parasite load remaining mostly below about 12%, no sharp cut-off; inactive = mostly above about 10%;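 note: 100% = mean of DMSO negative control wells on the same plate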); details: P. berghei liver stage in HepG2, luciferase luminescence, concentration not given here; parasite load remaining: stronger effect = lower value; viability: measured here: HepG2 viability without parasites
[18] = survival rescue of mitochondrial mutant cells in low glucose, primary screen, MELAS cybrids, Rieske KO mouse fibroblasts, CellTiter-Glo (AID 1508586;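 active = mean z-score across replicates of 1.96 or higher in either the MELAS or the Rieske mutant cell line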;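 note: z relative to plate mean and SD of compound and empty wells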)
[19] = stronger effect = lower value, cell number ratio, induced over uninduced
[20] = measured here: relative caspase fold change +Dox/-Dox
[21] = measured here: total cells with miR-34 induction, stronger effect = lower value
[22] = measured here: total cells without miR-34 induction

CC(C)C[C@H](NC(=O)[C@H](Cc1ccccc1)NC(=O)c1cnccn1)B(O)O
inactive: insulin secretion stimulation [2] 2.1% | GLP1 secretion stimulation [5] 1.6% | viability ([13]; at 0.000305 µM, OCI-C5x cells, with rucaparib 10 µM, 100% = cells with rucaparib alone) 114% | viability ([13]; at 0.000305 µM, OCI-C5x cells, without rucaparib) 117% | viability ([13]; at 0.00122 µM, OCI-C5x cells, with rucaparib 10 µM, 100% = cells with rucaparib alone) 114% | viability ([13]; at 0.00122 µM, OCI-C5x cells, without rucaparib) 113% | viability ([13]; at 0.00488 µM, OCI-C5x cells, with rucaparib 10 µM, 100% = cells with rucaparib alone) 119% | viability ([13]; at 0.00488 µM, OCI-C5x cells, without rucaparib) 115% | viability ([13]; at 0.00488 µM, OCI-P5x cells, with rucaparib 20 µM, 100% = cells with rucaparib alone) 102%
active: nuclear beta-catenin stimulation ([1]; at 10 µM) 132% | viability decrease [3] 99% | tube area decrease [4] 107% | inhibition of viability [6] 100% | viability decrease (inhibition) [7] 132% | viability decrease (inhibition) [8] 95.4% | AC50 [9] 0.0209 µM | AC50 [10] 2.09 µM | AC50 [11] 26.4 nM | IC50 [12] 0.0263 µM | viability ([13]; at 0.000305 µM, OCI-P5x cells, with rucaparib 20 µM, 100% = cells with rucaparib alone) 85.1% | viability ([13]; at 0.000305 µM, OCI-P5x cells, without rucaparib) 23.5% | viability ([13]; at 0.00122 µM, OCI-P5x cells, with rucaparib 20 µM, 100% = cells with rucaparib alone) 85.3% | viability ([13]; at 0.00122 µM, OCI-P5x cells, without rucaparib) 28.3% | viability ([13]; at 0.00488 µM, OCI-P5x cells, without rucaparib) 94.3% | viability ([13]; at 0.0195 µM, OCI-C5x cells, with rucaparib 10 µM, 100% = cells with rucaparib alone) 38.9% | viability ([13]; at 0.0195 µM, OCI-C5x cells, without rucaparib) 15.9% | viability ([13]; at 0.0195 µM, OCI-P5x cells, with rucaparib 20 µM, 100% = cells with rucaparib alone) 5.88% | viability ([13]; at 0.0195 µM, OCI-P5x cells, without rucaparib) 1.5% | viability ([13]; at 0.0781 µM, OCI-C5x cells, with rucaparib 10 µM, 100% = cells with rucaparib alone) 2.87% | viability ([13]; at 0.0781 µM, OCI-C5x cells, without rucaparib) 2.36% | viability ([13]; at 0.0781 µM, OCI-P5x cells, with rucaparib 20 µM, 100% = cells with rucaparib alone) 1.94% | viability ([13]; at 0.0781 µM, OCI-P5x cells, without rucaparib) 1.08% | viability ([13]; at 0.313 µM, OCI-C5x cells, with rucaparib 10 µM, 100% = cells with rucaparib alone) 2.19% | viability ([13]; at 0.313 µM, OCI-C5x cells, without rucaparib) 1.67% | viability ([13]; at 0.313 µM, OCI-P5x cells, with rucaparib 20 µM, 100% = cells with rucaparib alone) 1.91% | viability ([13]; at 0.313 µM, OCI-P5x cells, without rucaparib) 0.96% | viability ([13]; at 1.25 µM, OCI-C5x cells, with rucaparib 10 µM, 100% = cells with rucaparib alone) 1.59% | viability ([13]; at 1.25 µM, OCI-C5x cells, without rucaparib) 1.6% | viability ([13]; at 1.25 µM, OCI-P5x cells, with rucaparib 20 µM, 100% = cells with rucaparib alone) 1.8% | viability ([13]; at 1.25 µM, OCI-P5x cells, without rucaparib) 0.86% | viability ([13]; at 5 µM, OCI-C5x cells, with rucaparib 10 µM, 100% = cells with rucaparib alone) 1.34% | viability ([13]; at 5 µM, OCI-C5x cells, without rucaparib) 1.65% | viability ([13]; at 5 µM, OCI-P5x cells, with rucaparib 20 µM, 100% = cells with rucaparib alone) 1.02% | viability ([13]; at 5 µM, OCI-P5x cells, without rucaparib) 0.609%
137%: nuclear beta-catenin stimulation ([1]; stimulation, at 2 µM)

CCC(CC)(CC(=O)Nc1cccc(/C=C/c2nc(C3CCC3)cs2)c1)C(=O)O
inactive: nuclear beta-catenin stimulation ([1]; at 10 µM) 0% | insulin secretion stimulation [2] 1% | tube area decrease [4] 5.4% | GLP1 secretion stimulation [5] 1.7% | inhibition of viability [6] 42.9% | viability decrease (inhibition) [7] 41% | remaining activity [14] 89.3% | fold change [15, 19] 0.829
0.1%: nuclear beta-catenin stimulation ([1]; stimulation, at 2 µM)
active: viability decrease [3] 96.6% | viability decrease (inhibition) [8] 70.9% | z-score [16] 2.4
7300: cell count [15, 21]
8810: cell count [15, 22]
1.27: fold change [15, 20]

COC(=O)C1=C(C)NC(C)=C(C(=O)OCCCN2CCC(c3ccccc3)(c3ccccc3)CC2)C1c1cccc([N+](=O)[O-])c1 (stereo not drawn)
380 and 6800: cell count [15, 22]
9.4%: nuclear beta-catenin stimulation ([1]; stimulation, at 2 µM)
0.733 and 0.821: fold change [15, 20]
90.5%: viability [17]
active: viability decrease [3] 110% | tube area decrease [4] 109% | inhibition of viability [6] 112% | viability decrease (inhibition) [7] 134% | viability decrease (inhibition) [8] 101% | AC50 [9] 10.5 µM | IC50 [12] 7.42 µM
-0.158: z-score ([18]; Rieske KO mouse fibroblast survival, CellTiter-Glo 72 h)
498 and 6520: cell count [15, 21]
inactive: parasite load remaining [17] 29% | nuclear beta-catenin stimulation ([1]; at 10 µM) -0.8% | insulin secretion stimulation [2] -1.1% | GLP1 secretion stimulation [5] -3.2% | outcome [10] | outcome [11] | fold change [15, 19] 1.31 and 0.96 | z-score ([18]; MELAS cybrid survival, CellTiter-Glo 48 h, stronger effect = higher value) -1.1 | z-score [16] -2.25

Nc1ccn(C[C@@H](CO)OCP(=O)(O)O)c(=O)n1
active: viability decrease (inhibition) [7] 109%
0.4%: nuclear beta-catenin stimulation ([1]; stimulation, at 2 µM)
inactive: nuclear beta-catenin stimulation ([1]; at 10 µM) 1.2% | insulin secretion stimulation [2] 1.05% | viability decrease [3] 22.7% | tube area decrease [4] -2.6% | GLP1 secretion stimulation [5] 0.9% | inhibition of viability [6] 14.9% | viability decrease (inhibition) [8] 2.8% | outcome [9] | outcome [10] | outcome [11] | outcome [12]

Cc1[nH]c(=O)c(C#N)cc1-c1ccc2nccn2c1
9250: cell count [15, 21]
inactive: nuclear beta-catenin stimulation ([1]; at 10 µM) -1.8% | insulin secretion stimulation [2] 3% | viability decrease [3] -9.8% | tube area decrease [4] -3.8% | GLP1 secretion stimulation [5] -0.6% | inhibition of viability [6] -1.6% | viability decrease (inhibition) [7] 0.1% | viability decrease (inhibition) [8] -7.8% | outcome [9] | outcome [10] | outcome [11] | outcome [12] | fold change [15, 19] 0.996 | z-score [16] 0.905
0.805: fold change [15, 20]
-0.5%: nuclear beta-catenin stimulation ([1]; stimulation, at 2 µM)
9290: cell count [15, 22]
